Pf growth 48h: Primary qHTS for delayed death inhibitors of the malarial parasite plastid, 48 hour incubation | P. falciparum luciferase growth in erythrocytes, 48 h | Potency, µM (titrated, usually from 28.7 µM), for the others: top-dose activity change, negative = inhibition, most hits filed as inhibitors | hit rate 5.9% among 310,000; also: potency is read from the fitted curve at half-maximal effect; % is scaled to controls: 0 for no effect and ±100 for the full control effect
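A one-generation exposure of luciferase-tagged malaria parasites in RPMI 1640/Albumax erythrocyte culture, 37 C and 5% CO2. Inhibition is inferred from decreased luminescence after adding detection reagent.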
Pf growth 96h: Primary qHTS for delayed death inhibitors of the malarial parasite plastid, 96 hour incubation; AID 504834, 2011; P. falciparum luciferase reporter growth, 96 h; Potency, µM (series often up to 28.7 µM), inactives show at the top dose activity change, negative = inhibition, hits mostly inhibitors; hit rate 6.9% among 320,000; also: potency is read from the fitted curve at half-maximal effect; % is scaled to controls: 0 for no effect and ±100 for the full control effect
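96 h incubation, 37 C, 5% CO2, of luciferase-reporter P. falciparum-infected RBCs (2% hematocrit, 0.05% parasitemia final) with test compounds; endpoint luminescence.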
CHX counter: Cycloheximide Counterscreen for Small Molecule Inhibitors of Shiga Toxin; cell reporter, cycloheximide protein synthesis inhibition counterscreen; max response, %; hit rate 12% among 300,000; AID 2314, 2010; in the data active = max response mostly above about 13%, no sharp cut-off; inactive = mostly below about 14%; also: read at 38.3 µM for the half of the compounds with a filed dose; 0% is about no effect
Shiga toxin inh: A qHTS for Small Molecule Inhibitors of Shiga Toxin; Vero cells, Shiga toxin protein synthesis inhibition reporter; inhibition, % at 38.7 µM; hit rate 9.2% among 290,000; in the data active = inhibition mostly above about 28%, no sharp cut-off; inactive = mostly below about 43%; also: 0% is about no effect
Active calls of the source: *; ? = inconclusive; . = no result given; + = active, no number. Most compounds without a hit are left out; they make up all but 21% or so of the library. Unless noted, calls follow the shape of the dose curve; as a rule, active = well fitted inhibition curve with a large enough effect; inconclusive = small, poorly fitted or top-dose-only effect, or another doubt; inactive = no such curve, though single readings can be large or run the other way.

SMILES | Pf growth 48h | Pf growth 96h | CHX counter | Shiga toxin inh
O=C(N/N=C/c1ccc(F)cc1)c1ccc(OCc2ccccc2)cc1 | ? | 3.1% | -2.2 | 16.6
CCCc1cc(=O)oc2cc(C)cc(OC(C)C(=O)NCC3CCC(C(=O)O)CC3)c12 (stereo not given) | 0.0% | ? | -1.5 | -1.2
COC(=O)C(O)C(O)(CCC(C)C)C(=O)OC1C(OC)=CC23CCCN2CCc2cc4c(cc2C13)OCO4 (stereo not given) | . | . | -12.4 | -27.2
COc1ccc(Nc2nnc(SCC3CCCCO3)s2)cc1 (stereo not given) | 3.7µM* | 13.1µM* | 9.2 | 45.6
COc1ccc(CN(C)C2c3ccccc3-c3ccccc32)cc1 | ? | 11.7µM* | -0.4 | -2.3
C=CCOC(/C=C/c1ccccc1)CC (stereo not given) | . | . | 10.4 | 13.7
COc1ccc(N(CC(=O)Nc2cccc3ccccc23)S(C)(=O)=O)cc1 | 27.5% | 259.7% | 12.3* | 17.4
NNc1nc2sc3c(c2c(=O)n1C1CCCCC1)CCN(Cc1ccccc1)C3 | ? | 1.17µM* | -2.1 | 9.1
CC(C)C(NC(=O)c1ccccc1)c1nnc(SCC(=O)NC2CCCC2)n1C (stereo not given) | -12.9% | 8.0% | -2.7 | -8.5
Cc1ccc(NC(=O)Nc2cnccn2)cc1Cl | 43.1% | 13.3% | 23.2* | 70.0*
Cc1nc2ccccn2c(=O)c1CCN1CCC(C(=O)c2ccc(F)cc2)CC1 | ? | 10.7µM* | -1.4 | -8.7
CSc1ccccc1OCc1cc(C(=O)N2CCSCC2)no1 | 49.6% | 0.0% | 60.5* | 99.5*
O=C(Cc1cccs1)N/N=C/c1ccccn1 | 12.9% | 9.6% | 27.1* | 39.1*
CCC(C(=O)NCc1ccc(C)cc1)c1ccccc1 (stereo not given) | -21.5% | 14.7µM* | 3.6 | .
COC(=O)c1ccccc1S(=O)(=O)NCc1nc2nc(C)cc(C)n2n1 | 36.7% | 13.1µM* | 1.1 | 10.3
Cn1c(=O)c2c(nc(NC3CCCCC3)n2CC(O)COc2ccccc2)n(C)c1=O (stereo not given) | 10.4µM* | 14.4% | -3.3 | -16.4
Nc1nc(CCl)nc(Nc2ccccc2)n1 | -28.8% | -55.5% | 36.0* | 71.1*
O=C(N/N=C/c1ccc(-c2ccccc2[N+](=O)[O-])o1)[C@H]1C[C@@H]1c1ccccc1 | 0.0% | 25.0% | 31.2* | +
COc1cc(SC)ccc1C(=O)NCCCOC(C)C | 25.4% | ? | 13.0* | 13.7
CCOC(=O)C1CCN(CC(C)(C)NS(=O)(=O)c2ccccc2)CC1 | 13.3% | 15.2% | -3.3 | -19.2
CCOC(=O)c1c(N2C(=O)CC(Sc3ccccc3C(=O)O)C2=O)sc(C)c1C (stereo not given) | 2.33µM* | 52.9% | -2.4 | -6.9
Nc1nnc(Cc2ccc(F)cc2)s1 | 10.4µM* | 1.9% | -0.5 | -3.5
CC(=O)N1N=C(c2ccco2)CC1c1cc2ccc(C)cc2nc1Cl (stereo not given) | -6.2% | 0.9% | 1.4 | 34.9
Cc1ccccc1C(=O)c1cccn1CC(=O)NCc1ccc(Cl)cc1 | 12.1% | 44.5% | 15.1 | 66.3
CCOC(=O)c1sc2nc(CC(=O)OC)nc(NCc3ccco3)c2c1C | 2.62µM* | -23.3% | -2.4 | 7.0
SMILES | Pf growth 48h | Pf growth 96h | CHX counter | Shiga toxin inh
CCN(CC)c1nc(C)nc2c1cnn2CCc1ccccc1 | 14.4% | . | 49.2* | 172.7*
CCCCCCC(=O)Nc1ccc(C(=O)N/N=C/c2cccnc2)cc1 | ? | ? | 1.0 | 2.7
Nc1ccc2oc(-c3cccc4ccccc34)nc2c1 | 62.3% | . | -2.0 | -2.4
O=C(c1ccsc1)N1CCCC(Nc2cccc(F)c2)C1 (stereo not given) | 0.5% | 2.1% | 9.2 | -4.1
CCOC(=O)c1c(CN2CCN(c3ccccc3)CC2)oc2cc(Br)c(O)cc12 | 1.65µM* | ? | -2.0 | 2.6
Cc1ccc(-c2cc(C(F)(F)F)nn2-c2ccc(S(N)(=O)=O)cc2)cc1 | 15.1µM* | 5.86µM* | 1.2 | -6.2
CCOC(=O)C1CCN(C(=O)C2CCCN(c3ncnc4c3nc3n4CCCCC3)C2)CC1 (stereo not given) | ? | ? | 5.8 | -4.9
COc1cc(-c2nc3cnccn3c2Nc2c(C)cccc2C)ccc1O | ? | . | -2.6 | -13.5
COc1ccc(NC(=O)CN(C)C(=O)CCCSc2nc3ccccc3[nH]2)cc1 | ? | -4.7% | . | .
C/C(CC(=O)Nc1ccccn1)=N\NC(=O)C(=O)Nc1ccccc1C | -4.4% | 1.85µM* | 0.7 | -19.7
Cn1sc(NC(=O)c2cccc(Cl)c2)nc1=O | 46.0% | 4.5% | 15.6 | 50.9*
CCOc1ccc(-n2c(N)c(C(=O)NCc3ccco3)c3nc4ccccc4nc32)cc1 | . | -60.5% | -3.1 | -2.5
COC(=O)[C@H](CC(C)C)NS(=O)(=O)N[C@@H](CC(C)C)C(=O)OC | 30.7% | 36.3% | . | .

Bioassay records deposited in PubChem BioAssay by National Center for Advancing Translational Sciences (NCATS).
